From PubChem BioAssay AID1159580 (chemical genetic matrix, 2015)
About 2,000 (36%) of roughly 5,500 compounds were called active. Another 18% or so got no clear call; they are omitted. Rule as the data show it: active = normalized growth mostly below about 0.91 (no sharp cut-off); inconclusive = no clear call, values can overlap the other calls; inactive = mostly above about 0.92. The list shows a part of the results.

Experiment: chemical genetic growth profiling, strain panel (AID 1159580);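 also: tested at 20 µM; growth read once vehicle control cultures reached saturation at 30 °C; 1 = growth at the plate median or of vehicle wells; lower values mean less growth of the strain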
Conditions: S. cerevisiae deletion strains, growth OD

Measured: normalized growth

O=c1c(O)c(-c2ccc(O)c(O)c2)oc2c(O)c(O)cc(O)c12
active: locus YAL021C, strain ccr4, hits give low values 0.864 | locus YDR159W, strain sac3, hits give low values 1.13 [resistant]
inactive: locus YAL026C, strain drs2, hits give low values 0.954 | locus YAL030W, strain snc1, hits give low values 1 | locus YBL061C, strain skt5, hits give low values 0.925 | locus YBR009C, strain hhf1, hits give low values 1.04 | locus YBR023C, strain chs3, hits give low values 0.929 | locus YBR171W, strain sec66, hits give low values 1.02 | locus YBR231C, strain swc5, hits give low values 0.927 | locus YBR279W, strain paf1, hits give low values 0.994 | locus YCL011C, strain gbp2, hits give low values 1.01 | locus YCL016C, strain dcc1, hits give low values 0.991 | locus YCL061C, strain MRC1, hits give low values 0.989 | locus YCL069W, strain vba3, hits give low values 1.01 | locus YCR088W, strain abp1, hits give low values 1.02 | locus YDL005C, strain med2, hits give low values 1.03 | locus YDL040C, strain nat1, hits give low values 1.02 | locus YDR001C, strain nth1, hits give low values 1.02 | locus YDR069C, strain doa4, hits give low values 0.906 | locus YDR137W, strain rgp1, hits give low values 1.02 | locus YDR195W, strain ref2 1.01 | locus YDR297W, strain sur2, hits give low values 1 | locus YDR334W, strain swr1, hits give low values 0.983 | locus YDR335W, strain msn5, hits give low values 0.994 | locus YDR392W, strain spt3, hits give low values 1.04 | locus YEL003W, strain gim4, hits give low values 0.996 | locus YEL037C, strain rad23, hits give low values 0.987 | locus YEL061C, strain CIN8 (second series), hits give low values 1.01 | locus YER015W, strain faa2, hits give low values 0.98 | locus YER016W, strain bim1, hits give low values 1.02 | locus YER111C, strain swi4, hits give low values 0.942 | locus YER155C, strain BEM2 (second series), hits give low values 0.984 | locus YFR010W, strain ubp6, hits give low values 0.932 | locus YGL167C, strain pmr1, hits give low values 1.01 | locus YGL173C, strain kem1, hits give low values 0.947 | locus YGL227W, strain vid30, hits give low values 1.03 | locus YGL240W, strain doc1, hits give low values 1.11 | locus YGL253W, strain hxk2, hits give low values 1 | locus YHR013C, strain ard1, hits give low values 0.931 | locus YHR027C, strain rpn1, hits give low values 0.983 | locus YHR030C, strain SLT2, hits give low values 1 | locus YHR079C, strain IRE1, hits give low values 1.02 | locus YHR142W, strain chs7, hits give low values 0.891 | locus YJL092W, strain hpr5, hits give low values 1.02 | locus YJL095W, strain BCK1 (second series), hits give low values 0.993 | locus YJL095W, strain BCK1, hits give low values 1.02 | locus YJL115W, strain asf1, hits give low values 1.01 | locus YJL129C, strain trk1, hits give low values 1.08 | locus YJL154C, strain vps35, hits give low values 1.02 | locus YJL164C, strain tpk1, hits give low values 0.959 | locus YJL166W, strain qcr8, hits give low values 0.995 | locus YJL187C, strain SWE1, hits give low values 0.997 | locus YJR066W, strain TOR1, hits give low values 0.967 | locus YKL160W, strain elf1, hits give low values 0.942 | locus YKR026C, strain gcn3, hits give low values 1.01 | locus YKR091W, strain srl3, hits give low values 1.03 | locus YLL001W, strain dnm1, hits give low values 1.03 | locus YLL026W, hits give low values 1.02 | locus YLL041C, strain sdh2, hits give low values 1.01 | locus YLR027C, strain aat2, hits give low values 0.992 | locus YLR113W, strain HOG1, hits give low values 1.12 | locus YLR221C, strain rsa3, hits give low values 0.981 | locus YLR258W, strain gsy2, hits give low values 1.01 | locus YLR262C, strain YPT6 (second series), hits give low values 0.919 | locus YLR320W, strain mms22, hits give low values 1.02 | locus YLR342W, strain FKS1, hits give low values 0.967 | locus YLR357W, strain rsc2, hits give low values 0.889 | locus YLR370C, strain arc18, hits give low values 0.938 | locus YLR384C, strain iki3, hits give low values 1.01 | locus YML120C, strain ndi1, hits give low values 1 | locus YMR058W, strain fet3, hits give low values 0.921 | locus YMR125W, strain sto1, hits give low values 1.03 | locus YMR129W, hits give low values 1.02 | locus YMR205C, strain PFK2, hits give low values 1.06 | locus YMR231W, strain pep5, hits give low values 0.999 | locus YNL071W, strain lat1, hits give low values 1.01 | locus YNL183C, strain NPR1, hits give low values 0.997 | locus YNL209W, strain ssb2, hits give low values 0.94 | locus YNL248C, strain rpa49, hits give low values 1 | locus YNL322C, strain KRE1 (second series), hits give low values 1.01 | locus YNR049C, strain mso1, hits give low values 1.02 | locus YOR001W, strain rrp6, hits give low values 0.981 | locus YOR070C, strain gyp1, hits give low values 1.01 | locus YOR080W, strain dia2, hits give low values 1.01 | locus YOR083W, strain WHI5, hits give low values 0.931 | locus YOR106W, strain vam3, hits give low values 0.872 | locus YOR231W, strain MKK1, hits give low values 1.03 | locus YOR265W, strain rbl2, hits give low values 1 | locus YOR270C, strain vph1, hits give low values 0.948 | locus YOR290C, strain snf2, hits give low values 0.962 | locus YPL051W, strain arl3, hits give low values 0.92 | locus YPL078C, strain atp4, hits give low values 0.963 | locus YPL106C, strain sse1, hits give low values 1 | locus YPL240C, strain hsp82, hits give low values 0.994 | locus YPL256C, strain CLN2, hits give low values 1.04
